Only some compounds are listed: those with a hit (about 3.2% of all), similar ones and a draw of the others.
AMA1-RON2 inh – qHTS for Inhibitors of AMA1-RON; Towards Development of Antimalarial Drug Lead: Primary Screen. Plasmodium falciparum AMA1 (3D7) - RON2 peptide interaction. Potency, µM (titrated, usually from 58.2 µM), without a hit: at the highest dose activity change, negative = inhibition, actives largely listed as inhibitors. 360,000 tested, 0.2% active. AlphaScreen AMA1-biotinylated RON2 peptide binding;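 further: 0% = vehicle wells and -100% = peptide control; nearly all actives have a fitted effect of over 45% in size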
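AMA1 (3D7) with his tag at 25 nM final met compounds first, then biotinylated RON2 peptide at 25 nM; detection used donor plus acceptor beads, 10 µg/mL apiece, read by AlphaScreen after 30 min at room temperature.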
AmpC inh no detg – qHTS Inhibitors of AmpC Beta-Lactamase (assay without detergent); P00811; AmpC nitrocefin hydrolysis, absorbance 480 nm, 0.0001% Triton; Potency, µM (series often up to 57.1 µM), for inactives: top-dose activity change, negative = inhibition, actives largely listed as inhibitors; 330,000 tested, 0.52% active; AID 485341, 2010;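 further: plate controls were no compound for no effect and no enzyme for full effect; nearly all actives have a fitted effect of over 20% in size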
Target sequence (P00811 whole entry, looked up): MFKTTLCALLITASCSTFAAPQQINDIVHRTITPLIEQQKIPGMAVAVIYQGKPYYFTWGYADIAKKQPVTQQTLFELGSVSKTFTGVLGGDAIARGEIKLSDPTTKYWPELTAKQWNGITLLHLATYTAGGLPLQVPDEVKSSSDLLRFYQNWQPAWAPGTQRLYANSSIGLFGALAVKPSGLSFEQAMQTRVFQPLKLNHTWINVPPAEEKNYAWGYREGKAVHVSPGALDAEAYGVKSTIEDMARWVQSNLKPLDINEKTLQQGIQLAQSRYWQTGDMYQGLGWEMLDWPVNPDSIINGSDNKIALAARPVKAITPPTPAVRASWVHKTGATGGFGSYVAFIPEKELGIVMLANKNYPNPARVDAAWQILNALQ
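AmpC (5.3 nM in the dispensed reagent) in 20 mM phosphate pH 7.0 with 0.01% (detergent screen) or 0.0001% Triton X-100 was preincubated with compounds for 15 min at room temperature. Nitrocefin was then added from an 800 uM solution, and hydrolysis was followed at 480 nm.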
Sm TGR block – qHTS Assay for the Inhibitors of Schistosoma Mansoni Peroxiredoxins; Schistosoma mansoni thioredoxin glutathione reductase (TGR), Q962Y6; purified TGR, DTNB reduction, TNB absorbance 405 nm; Potency, µM (series often up to 114 µM), for inactives: top-dose activity change, negative = inhibition, actives largely listed as inhibitors; 360,000 tested, 3% active; AID 485364, 2010; further: nearly all actives have a fitted effect of over 60% in size
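Kinetic colorimetric format: TGR-catalysed, NADPH-driven DTNB reduction monitored via TNB absorbance. Enzyme dispensed at 20 nM; compound exposure 15 min at room temperature before reaction start.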
AmpC detergent – qHTS Inhibitors of AmpC Beta-Lactamase (assay with detergent) | P00811 | Potency, µM (series often up to 114 µM), for inactives: at the top dose activity change, negative = inhibition, usual class: inhibitors | 370,000 tested, 0.041% active | AmpC hydrolysis of nitrocefin, absorbance 480 nm, 0.01% Triton;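 further: 0% = no-compound wells and -100% = no-enzyme wells; nearly all actives have a fitted effect of over 25% in size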
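AmpC (5.3 nM in the dispensed reagent) in 20 mM phosphate pH 7.0 with 0.01% (detergent screen) or 0.0001% Triton X-100 was preincubated with compounds for 15 min at room temperature. Nitrocefin was then added from an 800 uM solution, and hydrolysis was followed at 480 nm.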
RE007 growth inh – qHTS Assay for Inhibitors of the HIV-1 protein Vpr; S. pombe RE007 Vpr strain, BacTiter-Glo ATP luminescence, 24 h; 360,000 tested, 0.21% active; Potency, µM (series often up to 92.2 µM), inactives show top-dose activity change, negative = less growth, usual class: inhibitors; active means well fitted falling curve with a large enough effect; inconclusive means small, poorly fitted or top-dose-only effect; inactive means no such curve, though single readings can be large or run the other way; further: nearly all actives have a fitted effect of over 50% in size
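Fission yeast strain RE007, carrying one chromosomally integrated HIV-1 vpr copy, was seeded at OD 0.01 in PMG+AL medium with 23 nL pinned compound. After 24 h at 30 °C and 99% humidity, viability was read by BacTiter-Glo luminescence.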
An asterisk follows results filed as active; u = inconclusive; x = no result shown; [ ] = another dose, or the depositor's remark. Unless noted, the call rests on the fitted dose curve; in most records, active means well fitted curve in the direction sought with a large enough effect; inconclusive means small, poorly fitted or top-dose-only effect, or another doubt; inactive means no such curve, though single readings can be large; an effect the other way counts as inactive or inconclusive. Unless noted, on the % scale 0 is the no-effect control and ±100 the full control effect; potency means the concentration at half of the fitted maximal effect.

SMILES	AMA1-RON2 inh	AmpC inh no detg	Sm TGR block	AmpC detergent	RE007 growth inh
O=C(Nc1cccc(S(=O)(=O)NC2=NCCCCC2)c1)c1cc(-c2ccco2)nc2ccccc12	1.5%	-42.4%	11.2µM*	5.5%	-14.6%
CCCc1nc(SCc2cccnc2)c2c(=O)n(C)c(=O)n(C)c2n1	-1.0%	39.8µM*	2.1%	-0.1%	-5.5%
O=C(Nc1ccc(Cl)cc1)c1cnn2c1NC(c1ccccc1)=CC2c1ccccc1 (stereo unspecified)	x	x	-2.0%	23.1%	x
Cc1ccc(S(=O)(=O)NCCOC(=O)Nc2sc(=S)n(C)c2C)cc1	5.6%	-33.9%	11.2µM*	-6.0%	-1.5%
CC(=O)c1ccc(NC(=O)CN2C(=O)CCc3cc(S(=O)(=O)N4CCC(C)CC4)ccc32)cc1	x	x	-3.2%	-10.8%	x
CCN(C(=O)c1c(C)cc(=O)oc1C)c1ccc2c(c1)OCO2	1.9%	-11.1%	0.0%	-2.1%	6.6%
COc1ccc(-c2cc3cc(OC)c(OC)cc3cn2)cc1	-7.5%	110.9%	x	x	-29.3%
CCN(Cc1ccccc1)S(=O)(=O)c1cc(C(=O)Nc2cc(Cl)cc(Cl)c2)ccc1F	x	x	7.2%	13.2%	x
Cc1sc(NC(=O)c2ccco2)c(C(c2cccnc2)N2CCN(CCO)CC2)c1C (stereo unspecified)	3.5%	97.9%	-24.3%	-4.4%	-17.2%
CCOC(=O)c1c(N2C(=O)C3C4C=CC(O4)C3C2=O)sc2c1CCCC2 (stereo unspecified)	5.5%	x	3.16µM*	2.8%	u
Cc1ccc(-c2nnc(Nc3cccc(Cl)c3)c3ccccc23)cc1S(=O)(=O)N1CCCCC1	x	x	0.9%	-0.9%	x
O=C(O)CCN1C(=O)/C(=C\c2ccc(-c3nc4ccccc4s3)o2)SC1=S	-17.6%	-22.2%	50.1µM*	-13.0%	4.7%
Cc1ccc(CNC(=O)c2nnn(Cc3ccc(F)cc3)c2N)cc1	x	x	1.3%	21.6%	x
O=C(O)CCCCCNC(=O)/C=C/c1ccco1	u	1.3%	-0.1%	1.7%	0.0%
O=C(CC1SC(N2CCOCC2)=NC1=O)Nc1ccccc1Cl (stereo unspecified)	-6.0%	-11.4%	44.7µM*	5.6%	-4.3%
Cc1ccccc1NC(=O)c1c(C)oc2ccc(O)c(CN3CCCC3)c12	x	x	6.0%	16.8%	x
CC(C)C1Nc2ccc(C(=O)O)cc2C2C=CCC21 (stereo unspecified)	-9.7%	-5.5%	20µM*	1.7%	3.3%
CCCCCOc1ccc(C)cc1CN(CCCl)CCCl	0.7%	17.0%	11.2µM*	-8.1%	u
Cc1cccc(OCCOC(=O)Nc2ccccc2)c1	18.4%	-6.7%	8.9%	2.8%	-7.2%
CCN1CCN(CC2COc3ccccc3O2)CC1 (stereo unspecified)	-3.4%	-6.4%	1.9%	-1.0%	-4.2%
COc1ccc(OC)c(NC(=O)Cn2c(=O)n(-c3cccc(C)c3)c(=O)c3c2c2cc(C)ccc2n3C)c1	x	x	-0.8%	-3.3%	x
O=C(/C=C/c1ccco1)NCC1(c2ccccc2)CCCC1	1.1%	-16.0%	7.94µM*	-2.3%	52.6%
Cc1cccc(N2CCN(C(=O)Cn3ncc4c([nH]c5ccccc54)c3=O)CC2C)c1 (stereo unspecified)	x	x	30.3%	17.9%	x
Cc1ccc(N(CC(=O)N/N=C/c2cccc(Br)c2)S(C)(=O)=O)cc1	6.7%[11.6 µM]	14.1µM*	0.0%	-11.9%	11.6%
CNS(=O)(=O)c1cn(CC(=O)Nc2cccc(C(F)(F)F)c2)cc1S(=O)(=O)NC	x	x	-0.1%	17.1%	x
SMILES	AMA1-RON2 inh	AmpC inh no detg	Sm TGR block	AmpC detergent	RE007 growth inh
O=C(CSc1nnc(-c2ccc(O)cc2)n1Cc1ccco1)c1cccs1	-8.8%	-26.7%	25.1µM*	0.3%	1.1%
O=C(CCC(=O)c1ccc(F)cc1)OC1CCOC1=O (stereo unspecified)	0.2%	-2.1%	50.1µM*	-6.2%	0.5%
O=c1ccc2cc3c([nH]c4ccc(Br)cc43)oc-2c1O	x	-54.1%	56.2µM*	-8.0%	x
CCOC(=O)c1c(-c2ccccc2)nc2ccccn12	-2.5%	-5.2%	-27.5%	-10.2%	17.8µM*
CC1CCCCN1c1nnc(NC(=O)c2cc(-c3ccc(Br)cc3)on2)s1 (stereo unspecified)	108.8%	39.8µM*	3.7%	u	-5.4%
COc1cc(/C=C/C(=O)N2C(=O)c3cccc(N)c3C2=O)cc(OC)c1OC	0.0%	-16.8%	-8.7%	1.1%	7.2%
CC(=O)NC(c1ccc(C)cc1)c1cc(Cl)c2cccnc2c1O (stereo unspecified)	84.3%	-15.4%	-6.9%	-14.6%	-17.6%
CCOC(=O)c1c(C)[nH]c(C)c1S(=O)(=O)N1CCC(C(=O)NCc2cccc(C)c2)CC1	x	x	1.6%	0.0%	x
O=C(Cn1ncc2c3ccccc3n(Cc3cccc(Cl)c3)c2c1=O)NC1CCCCCC1	x	x	-1.7%	22.2%	x
CCc1ccccc1-n1c(SCC(=O)NC)nnc1-c1cccnc1	15.3%	1.1%	-12.3%	35.5µM*	2.3%
COc1cc(/C=C2\SC(N)=NC2=O)ccc1OCC(=O)Nc1ccc(C)cc1	9.9%	10µM*	-11.5%	u	19.0%
O=C(CSCc1ccccc1)NNC(=S)Nc1cccc(Cl)c1Cl	-8.6%	0.159µM*	-12.3%	u	-3.8%
O=C(CSc1nnc(-c2cc3ccccc3cc2O)n1Cc1ccco1)c1ccc(F)cc1	38.6%	-33.5%	-33.2%	1.3%	3.3%
Cc1ccccc1OC(=O)CSc1nnc(-c2cccs2)o1	x	x	-4.1%	7.3%	x
CCOc1cc(/C=C2\C(=O)N(Cc3ccco3)C(C)=C2C(=O)OC)ccc1O	u	-18.8%	x	0.6%	7.6%
C=Cc1ccc(CSc2nc(-c3ccc(C)cc3)nc3c2Cc2c(CO)cnc(C)c2O3)cc1	x	x	-8.7%	-3.8%	x
COc1cc(OC)c(OC)cc1CN1CCN(c2ccc(F)cc2)CC1	-22.5%	0.3%	2.5%	2.6%	-2.8%
